Source: PubChem BioAssay AID1159580 (chemical genetic matrix, 2015)
The whole screen tested about 5,500 compounds, of which about 2,000 (36%) were called active. Another 18% or so got no clear call; they are omitted. Rule as the data show it: active = normalized growth mostly below about 0.91 (no sharp cut-off); inconclusive = no clear call, values can overlap the other calls; inactive = mostly above about 0.92. The list shows a part of the results.

Test: chemical genetic growth profiling, strain panel (AID 1159580);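 also: tested at 20 µM; growth read once vehicle control cultures reached saturation at 30 °C; 1 = growth at the plate median or of vehicle wells; lower values mean less growth of the strain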
Settings: growth OD

Measured: normalized growth

CC(=O)NS(=O)(=O)c1ccc(N)cc1
inactive: S. cerevisiae deletion strains, locus YJR066W, strain TOR1, active compounds read low 0.931 | S. cerevisiae deletion strains, locus YKL009W, strain mrt4, active compounds read low 0.975 | S. cerevisiae deletion strains, locus YKL068W, active compounds read low 0.989 | S. cerevisiae deletion strains, locus YKL085W, strain MDH1 (second series), active compounds read low 0.982 | S. cerevisiae deletion strains, locus YKL085W, strain MDH1, active compounds read low 0.982 | S. cerevisiae deletion strains, locus YKL160W, strain elf1, active compounds read low 1 | S. cerevisiae deletion strains, locus YKL190W, strain CNB1, active compounds read low 0.997 | S. cerevisiae deletion strains, locus YKR001C, strain vps1, active compounds read low 0.975 | S. cerevisiae deletion strains, locus YKR026C, strain gcn3, active compounds read low 1.01 | S. cerevisiae deletion strains, locus YKR091W, strain srl3, active compounds read low 1.01 | S. cerevisiae deletion strains, locus YLL001W, strain dnm1, active compounds read low 1 | S. cerevisiae deletion strains, locus YLL026W, active compounds read low 1.01 | S. cerevisiae deletion strains, locus YLL041C, strain sdh2, active compounds read low 1.02 | S. cerevisiae deletion strains, locus YLR027C, strain aat2, active compounds read low 1.01 | S. cerevisiae deletion strains, locus YLR039C, strain RIC1, active compounds read low 1 | S. cerevisiae deletion strains, locus YLR058C, strain SHM2, active compounds read low 0.992 | S. cerevisiae deletion strains, locus YLR102C, strain apc9, active compounds read low 0.988 | S. cerevisiae deletion strains, locus YLR113W, strain HOG1, active compounds read low 0.983 | S. cerevisiae deletion strains, locus YLR221C, strain rsa3, active compounds read low 1.01 | S. cerevisiae deletion strains, locus YLR258W, strain gsy2, active compounds read low 1.01 | S. cerevisiae deletion strains, locus YLR262C, strain YPT6 (second series), active compounds read low 1.03 | S. cerevisiae deletion strains, locus YLR262C, strain YPT6, active compounds read low 1 | S. cerevisiae deletion strains, locus YLR268W, strain sec22, active compounds read low 0.945 | S. cerevisiae deletion strains, locus YLR320W, strain mms22, active compounds read low 1.01 | S. cerevisiae deletion strains, locus YLR330W, strain CHS5, active compounds read low 0.993 | S. cerevisiae deletion strains, locus YLR342W, strain FKS1 (second series), active compounds read low 0.992 | S. cerevisiae deletion strains, locus YLR342W, strain FKS1, active compounds read low 1.01 | S. cerevisiae deletion strains, locus YLR357W, strain rsc2, active compounds read low 1.04 | S. cerevisiae deletion strains, locus YLR370C, strain arc18, active compounds read low 1.01 | S. cerevisiae deletion strains, locus YLR371W, strain rom2, active compounds read low 0.98 | S. cerevisiae deletion strains, locus YLR384C, strain iki3, active compounds read low 1.01 | S. cerevisiae deletion strains, locus YLR418C, strain cdc73, active compounds read low 0.968 | S. cerevisiae deletion strains, locus YML016C, strain PPZ1, active compounds read low 0.99 | S. cerevisiae deletion strains, locus YML032C, strain rad52, active compounds read low 0.976 | S. cerevisiae deletion strains, locus YML120C, strain ndi1, active compounds read low 1.01 | S. cerevisiae deletion strains, locus YML124C, strain tub3, active compounds read low 0.977 | S. cerevisiae deletion strains, locus YMR058W, strain fet3, active compounds read low 1.03 | S. cerevisiae deletion strains, locus YMR078C, strain ctf18, active compounds read low 0.985 | S. cerevisiae deletion strains, locus YMR125W, strain sto1, active compounds read low 1 | S. cerevisiae deletion strains, locus YMR129W, active compounds read low 1.01 | S. cerevisiae deletion strains, locus YMR205C, strain PFK2, active compounds read low 1.02 | S. cerevisiae deletion strains, locus YMR223W, strain ubp8, active compounds read low 0.996 | S. cerevisiae deletion strains, locus YMR231W, strain pep5, active compounds read low 1.01 | S. cerevisiae deletion strains, locus YMR307W, strain GAS1, active compounds read low 0.985 | S. cerevisiae deletion strains, locus YNL067W, strain RPL9B, active compounds read low 1 | S. cerevisiae deletion strains, locus YNL071W, strain lat1, active compounds read low 0.999 | S. cerevisiae deletion strains, locus YNL128W, strain TEP1, active compounds read low 0.978 | S. cerevisiae deletion strains, locus YNL183C, strain NPR1, active compounds read low 0.951 | S. cerevisiae deletion strains, locus YNL209W, strain ssb2, active compounds read low 1.03 | S. cerevisiae deletion strains, locus YNL233W, strain BNI4, active compounds read low 0.993 | S. cerevisiae deletion strains, locus YNL248C, strain rpa49, active compounds read low 1.03 | S. cerevisiae deletion strains, locus YNL250W, strain rad50, active compounds read low 0.971 | S. cerevisiae deletion strains, locus YNL271C, strain bni1, active compounds read low 0.973 | S. cerevisiae deletion strains, locus YNL298W, strain CLA4, active compounds read low 0.974 | S. cerevisiae deletion strains, locus YNL307C, strain MCK1, active compounds read low 0.97 | S. cerevisiae deletion strains, locus YNL322C, strain KRE1 (second series), active compounds read low 0.995 | S. cerevisiae deletion strains, locus YNL322C, strain KRE1, active compounds read low 0.992 | S. cerevisiae deletion strains, locus YNR049C, strain mso1, active compounds read low 1.01 | S. cerevisiae deletion strains, locus YNR052C, strain pop2, active compounds read low 0.977 | S. cerevisiae deletion strains, locus YOL006C, strain TOP1, active compounds read low 1.02 | S. cerevisiae deletion strains, locus YOL012C, strain htz1 0.651 | S. cerevisiae deletion strains, locus YOL147C, strain pex11, active compounds read low 0.985 | S. cerevisiae deletion strains, locus YOR001W, strain rrp6, active compounds read low 1.02 | S. cerevisiae deletion strains, locus YOR061W, strain CKA2, active compounds read low 0.989 | S. cerevisiae deletion strains, locus YOR069W, strain VPS5, active compounds read low 0.984 | S. cerevisiae deletion strains, locus YOR070C, strain gyp1, active compounds read low 1.02 | S. cerevisiae deletion strains, locus YOR080W, strain dia2, active compounds read low 1.01 | S. cerevisiae deletion strains, locus YOR083W, strain WHI5, active compounds read low 1 | S. cerevisiae deletion strains, locus YOR106W, strain vam3, active compounds read low 1.02 | S. cerevisiae deletion strains, locus YOR136W, strain idh2, active compounds read low 0.996 | S. cerevisiae deletion strains, locus YOR144C, strain elg1, active compounds read low 0.987 | S. cerevisiae deletion strains, locus YOR184W, strain ser1, active compounds read low 0.989 | S. cerevisiae deletion strains, locus YOR231W, strain MKK1, active compounds read low 0.997 | S. cerevisiae deletion strains, locus YOR265W, strain rbl2, active compounds read low 1.01 | S. cerevisiae deletion strains, locus YOR270C, strain vph1, active compounds read low 1.04 | S. cerevisiae deletion strains, locus YOR290C, strain snf2, active compounds read low 1 | S. cerevisiae deletion strains, locus YOR316C, strain cot1, active compounds read low 0.982 | S. cerevisiae deletion strains, locus YPL051W, strain arl3, active compounds read low 1.02 | S. cerevisiae deletion strains, locus YPL078C, strain atp4, active compounds read low 1.01 | S. cerevisiae deletion strains, locus YPL106C, strain sse1, active compounds read low 1.01 | S. cerevisiae deletion strains, locus YPL240C, strain hsp82, active compounds read low 1.02 | S. cerevisiae deletion strains, locus YPL241C, strain CIN2, active compounds read low 0.995 | S. cerevisiae deletion strains, locus YPL256C, strain CLN2, active compounds read low 1 | S. cerevisiae deletion strains, locus YPR119W, strain clb2, active compounds read low 0.995 | S. cerevisiae deletion strains, locus YPR141C, strain kar3, active compounds read low 0.981 | S. cerevisiae deletion strains, locus YPR163C, strain tif3, active compounds read low 0.982 | S. cerevisiae deletion strains, locus YPR167C, strain met16, active compounds read low 0.982 | S. cerevisiae deletion strains, strain wtn01, active compounds read low 0.969 | S. cerevisiae strains, strain wild type, active compounds read low 1
